# In the library only some 1.3% were active in any assay of this set; here they are far more common.
# Vc quorum ag – inducers of Vibrio cholerae quorum light production without autoinducers; 0.16% of 350,000 active; activation, % at 18.7 µM; V. cholerae BH1578 lux reporter, luminescence, 6 h; AID 588436; in the data active = activation mostly above about 9.7%, no sharp cut-off
# TcdB inh – inhibitors of Clostridioides difficile toxin B glycohydrolase; TcdB glycohydrolase enzymatic assay, plate reader; inhibition, % at 9.99 µM; 0.24% of 350,000 active; in the data active = inhibition above about 10%
# SSB-PriA inh – K. pneumoniae PriA-SSBct interaction inhibition | AlphaScreen SSBct-PriA binding, biotinylated peptide | inhibition, % at 33 µM | 0.6% of 430,000 active; in the data active = inhibition mostly above about 37%, no sharp cut-off; inactive = mostly below about 20%;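 also: plate controls were negative control peptide for no effect and reference peptide for full effect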
# VHR inh abs – blocks human VHR1 dual specificity phosphatase. P51452. recombinant VHR phosphatase, pNPP absorbance. inhibition, % at 13.3 µM. 0.52% of 290,000 active. AID 1654; in the data active = inhibition above about 50%
# 3CLpro inhibitor – SARS-CoV 3CLpro protease inhibition; P0C6X7; recombinant SARS-CoV 3CLpro, quenched FRET peptide cleavage; inhibition, % at 6 µM; 0.14% of 290,000 active; AID 1706; in the data active = inhibition above about 12%
# CCHF vOTU inh-1 – CCHFV vOTU protease inhibition | Pep-AMC fluorescence | inhibition, % at 11.5 µM | 0.55% of 370,000 active; also: 0% = vehicle wells with enzyme and 100% = no enzyme wells
# CCHF vOTU inh-2 – confirmation of CCHF virus vOTU protease inhibitors | Recombinant CCHFV vOTU, Pep-AMC fluorescence | 17% of 1,900 active | inhibition, % at 11.5 µM | shares compounds with CCHF vOTU inh-1
# Starred values were filed as active, the others as inactive; i = inactive; / = no result given. Rule as the data show it, unless noted: active = inhibition above about 30%; inactive = the rest.
SMILES,Vc quorum ag,TcdB inh,SSB-PriA inh,VHR inh abs,3CLpro inhibitor,CCHF vOTU inh-1,CCHF vOTU inh-2
O=C(CNc1cccc2ccccc12)c1ccc([N+](=O)[O-])cc1,i,/,8.7,14.7,-3.7,30.1*,-16.6
O=C(CSc1nnc2ccc3ccccc3n12)NCc1ccc2c(c1)OCO2,/,/,-10.0,/,/,/,/
COc1ccc(-c2noc(Cn3cnc4c(nnn4Cc4ccccc4Cl)c3=O)n2)cc1OC,/,/,0.0,/,/,/,/
O=c1c2ccccc2nc(/C=C/c2ccccc2)n1-c1ccccc1O,-0.8,3.0,-1.9,28.2,7.1,-5.6,/
O=C1C=C(Nc2ccccc2)c2ccccc2C1=O,i,-0.7,21.1,10.6,2.2,55.0*,73.0*
Cn1c(Cc2cccs2)nnc1SCC(=O)Nc1ccc2cn[nH]c2c1,/,/,/,/,/,31.4*,4.5
COc1ccc(OCC(=O)N2CCN(C(=O)COc3ccc(Br)cc3)CC2)cc1,/,/,-20.8,-2.4,-1.2,0.9,/
CCOc1ccccc1NC(=O)NCCCn1ccc2cccnc21,/,/,-5.0,/,/,/,/
Cc1ccc(Nc2cc(-n3cccn3)ncn2)c(C)c1,-0.4,0.3,-1.1,7.3,1.1,63.9*,-2.0
CCOC(=O)c1c(-c2ccccc2)[nH]c2ccc(O)cc12,-1.0,/,-0.8,5.0,0.8,33.8*,-17.1
O=C(Nc1nc(-c2ccc(Cl)c(Cl)c2)cs1)C1CCCCC1,/,/,2.0,/,/,/,/
CN(C)c1ccc2cc(S(=O)(=O)O)cc(O)c2c1,13.0,-9.6,12.3,/,/,38.2*,-93.1
Cc1cc(C)c(NC(=O)CNC(=O)COC(=O)C2CCN(c3ccc(C(F)(F)F)cn3)CC2)c(C)c1,-0.6,0.9,-2.5,2.5,1.3,33.9*,1.6
COc1ccc(S(=O)(=O)Nc2ccc3c(c2)N(C(=O)C2CCCO2)CC3)cc1 (stereo unspecified),/,/,-3.0,/,/,/,/
CCCCN(C(=O)CC1CCCCC1)c1c(N)n(CC(C)C)c(=O)[nH]c1=O,i,1.9,-5.8,/,/,31.6*,-27.0
CCOc1ccc(NC(=NCc2ccc3c(c2)OCO3)SC2CC(=O)N(c3ccc(C(=O)O)cc3)C2=O)cc1 (stereo unspecified),2.4,/,8.9,11.5,8.5,30.0*,7.0
Cc1cc(=O)n2c3c(c4c(cc13)c(CN(C)C)cc(=O)n4C)OC2,i,-3.4,13.5,/,/,90.1*,51.0*
CN1CCN(C2=C(Cl)C(=O)c3ccccc3C2=O)CC1,/,-1.1,16.4,/,/,105.7*,98.7*
COc1cccc(NC(=O)CN(C)C(=O)c2cccnc2Nc2cccc(C(F)(F)F)c2)c1,-2.1,/,-4.3,/,/,/,/
O=C1C(=O)N(c2nccs2)C(c2ccccc2F)C1=C(O)c1ccc2c(c1)OCCO2 (stereo unspecified),/,/,0.1,/,/,/,/
CCNC(=O)C[C@@H]1CC[C@@H]2[C@@H](COc3ccc(NC(=O)Nc4ccccc4Cl)cc3C(=O)N2C)O1,/,0.7,/,/,/,/,/
CCOc1cc(/C=C2\C(=O)N(CCC#N)N=C2C)ccc1OCC(N)=O,-0.4,-1.0,9.9,-2.7,0.8,43.7*,-24.4
CN(CCCC1CCCC1)C(=O)c1cc(COc2ccc(F)c(F)c2)on1,-0.3,0.0,-33.6,19.7,3.1,37.8*,3.8
CC1COCC(C)N1C1=C(Cl)C(=O)c2ccccc2C1=O (stereo unspecified),-0.9,0.3,-7.6,/,/,86.8*,89.7*
O=C(Nc1nccs1)c1ccc(N2CCOCC2)c([N+](=O)[O-])c1,-0.3,-1.3,17.8,18.8,-0.1,19.6,/
SMILES,Vc quorum ag,TcdB inh,SSB-PriA inh,VHR inh abs,3CLpro inhibitor,CCHF vOTU inh-1,CCHF vOTU inh-2
Cc1nc2ccc(Br)cc2c(-c2ccccc2)c1C1=NN(C(=O)c2ccc(F)cc2)C(c2ccccc2)C1 (stereo unspecified),/,/,-2.0,/,/,/,/
Cc1ccc(S(=O)(=O)N2CCCC2CNC(=O)c2cccs2)cc1 (stereo unspecified),/,/,-2.0,/,/,/,/
O=C(O)c1cccc(NC2=C(N3CCOCC3)C(=O)c3ccccc3C2=O)c1,4.2,0.3,-4.6,21.7,0.0,78.7*,93.3*
CCCCCCNC(=O)O[C@H]1Cn2c(=O)n(CCCCCC)c(=O)n2[C@@H]2CN(S(=O)(=O)c3ccc(C)cc3)C[C@]12O,-0.4,4.5,/,/,/,27.9,/
C=CCC[C@@H](Cc1ccc(F)cc1)C(=O)OC[C@H](C)NC(=O)[C@@H](CC=C)CC(=O)N(CCO)Cc1ccccc1,1.0,-4.1,-5.5,/,/,31.6*,4.9
OC(c1ccc(Cl)c(Cl)c1)c1ncc(-c2ccc(C(F)(F)F)cc2)[nH]1 (stereo unspecified),-0.7,1.8,/,/,/,35.0*,-6.2
Cc1cc(CCC(=O)N2CCc3ncncc3C2)ccc1F,/,/,-13.0,/,/,/,/
Fc1ccc(Nc2cncc(-c3ccsc3)c2)cc1Cl,-0.6,0.1,/,/,/,93.6*,13.5
CCOc1ccc(NC(=O)c2ccc3c(c2)OCCO3)cc1S(=O)(=O)N(CC)CC,-0.3,0.0,-10.3,/,/,32.3*,-16.2
Cc1cccc(-n2nnnc2SCC(=O)c2ccc(C)cc2C)c1,/,/,-14.0,/,/,/,/
COc1ccccc1N1CCN(C(=O)CNC(=O)c2cn(-c3ccccc3OC)c(=O)c3ccccc23)CC1,-0.5,2.4,7.2,19.0,7.8,-8.1,/
COc1ccc(C(=O)NCC(c2ccc3c(c2)CCCN3C)N2CCOCC2)c(OC)c1 (stereo unspecified),/,/,4.0,/,/,/,/
Cc1cccc(-c2onc3ccc(C(=O)/C=C/N(C)C)cc23)c1,i,1.4,-8.0,23.9,5.6,33.2*,-15.9
O=C1C=C(Nc2ccccc2C(=O)O)c2ccccc2C1=O,-0.7,-1.0,2.3,16.6,4.9,71.7*,94.9*
O=c1[nH]nc(CNc2ccc(O)cc2)c2ccccc12,-4.8,/,4.5,6.5,2.1,53.1*,-16.1
COc1ccc(C(=O)Nc2nc3c(s2)CC(C)CC3)c(OC)c1 (stereo unspecified),/,/,-10.0,/,/,/,/
CS(=O)(=O)c1ccc(CCC(=O)N2CC(n3cc(COc4ccccc4)nn3)C2)cc1,/,/,-11.0,/,/,/,/
O=C(CSCCO)Nc1cccc([N+](=O)[O-])c1,-0.2,/,0.8,-3.8,0.4,4.2,/
CCOc1ccc(C(O)=C2C(=O)C(=O)N(CCOCCO)C2c2cccnc2)cc1 (stereo unspecified),/,/,-0.9,/,/,/,/
CCN1C(=O)/C(=C/c2ccc(C)s2)NC1=S,-0.7,/,5.2,-6.1,1.9,31.2*,-13.6
CC(C)(C)c1ccc(S(=O)(=O)NCC(=O)N2CCCCCC2)cc1,/,/,-8.0,/,/,/,/
CCC(C)(C)c1ccc(OCCCC[n+]2cccc(C)c2)c(C(C)(C)CC)c1,-0.5,3.5,-3.4,-20.3,1.3,40.4*,7.5
COc1cccc(NC(=S)NCc2ccc3c(c2)cc(C)n3C)c1,-0.2,0.5,23.7,1.7,4.2,-0.1,/

# Screening results (PubChem)
